# Assay results taken from paper PMC11062922 (Nature Chemical Biology, 2023).
# Read-outs that look alike come from different tables or passages of the source.
# Experiments:
# AURKB = conditions: read-out: apparent Kd, n = 1
# CDKL5 = conditions: read-out: apparent Kd, n = 1
# [1] = compound concentrations:100 nM and 1000 nM (sheet 'Lestaurtinib' of Supplementary Table 1),run:Lestaurtinib_02438_R3,Plate:MR008
# [2] = compound concentrations:100 nM and 1000 nM (sheet 'Lestaurtinib' of Supplementary Table 1),run:Lestaurtinib_02443_R2,Plate:MR009
# [3] = compound concentrations:100 nM and 1000 nM (sheet 'Lestaurtinib' of Supplementary Table 1),run:Lestaurtinib_02473_R1,Plate:MR010
# [4] = compound concentrations:100 nM and 1000 nM (sheet 'Lestaurtinib' of Supplementary Table 1),run:Lestaurtinib_02487_R1,Plate:MR012
# [5] = compound concentrations:100 nM and 1000 nM (sheet 'Lestaurtinib' of Supplementary Table 1),run:Lestaurtinib_02487_R2,Plate:MR012
# [6] = compound concentrations:100 nM and 1000 nM (sheet 'Lestaurtinib' of Supplementary Table 1),run:Lestaurtinib_02566_R1,Plate:MR014
# [7] = compound concentrations:100 nM and 1000 nM (sheet 'Lestaurtinib' of Supplementary Table 1),run:Lestaurtinib_02572_R1,Plate:MR015
substance,measurement,setting,value
Lestaurtinib,potency estimated from few doses,AURKB; [1],0.161 µM
same,potency estimated from few doses,"AURKB; compound concentrations:100 nM and 1000 nM (sheet 'Lestaurtinib' of Supplementary Table 1),run:Lestaurtinib_02443_R1,Plate:MR009",0.193 µM
same,potency estimated from few doses,AURKB; [2],0.26 µM
same,potency estimated from few doses,AURKB; [3],0.144 µM
same,potency estimated from few doses,AURKB; [4],0.224 µM
same,potency estimated from few doses,AURKB; [5],0.219 µM
same,potency estimated from few doses,"AURKB; compound concentrations:100 nM and 1000 nM (sheet 'Lestaurtinib' of Supplementary Table 1),run:Lestaurtinib_02496_R2,Plate:MR013",0.115 µM
same,potency estimated from few doses,AURKB; [6],0.273 µM
same,potency estimated from few doses,"AURKB; compound concentrations:100 nM and 1000 nM (sheet 'Lestaurtinib' of Supplementary Table 1),run:Lestaurtinib_02566_R2,Plate:MR014",0.297 µM
same,potency estimated from few doses,AURKB; [7],0.271 µM
same,potency estimated from few doses,"AURKB; compound concentrations:100 nM and 1000 nM (sheet 'Lestaurtinib' of Supplementary Table 1),run:Lestaurtinib_02572_R3,Plate:MR015",0.151 µM
same,potency estimated from few doses,"AURKB; compound concentrations:100 nM and 1000 nM (sheet 'Lestaurtinib' of Supplementary Table 1),run:Lestaurtinib_02577_R1,Plate:MR016",0.239 µM
same,potency estimated from few doses,"AURKB; compound concentrations:100 nM and 1000 nM (sheet 'Lestaurtinib' of Supplementary Table 1),run:Lestaurtinib_02584_R1,Plate:MR017",0.236 µM
same,potency estimated from few doses,"AURKB; compound concentrations:100 nM and 1000 nM (sheet 'Lestaurtinib' of Supplementary Table 1),run:Lestaurtinib_02584_R2,Plate:MR017",0.271 µM
same,potency estimated from few doses,"AURKB; compound concentrations:100 nM and 1000 nM (sheet 'Lestaurtinib' of Supplementary Table 1),run:Lestaurtinib_02584_R3,Plate:MR017",0.237 µM
same,potency estimated from few doses,"AURKB; compound concentrations:100 nM and 1000 nM (sheet 'Lestaurtinib' of Supplementary Table 1),run:Lestaurtinib_02601_R2,Plate:MR018",0.24 µM
same,potency estimated from few doses,"AURKB; compound concentrations:100 nM and 1000 nM (sheet 'Lestaurtinib' of Supplementary Table 1),run:Lestaurtinib_02606_R1,Plate:MR019",0.271 µM
same,potency estimated from few doses,"AURKB; compound concentrations:100 nM and 1000 nM (sheet 'Lestaurtinib' of Supplementary Table 1),run:Lestaurtinib_02624_R1,Plate:MR020",0.259 µM
same,potency estimated from few doses,"AURKB; compound concentrations:100 nM and 1000 nM (sheet 'Lestaurtinib' of Supplementary Table 1),run:Lestaurtinib_02624_R2,Plate:MR020",0.278 µM
same,potency estimated from few doses,"AURKB; compound concentrations:100 nM and 1000 nM (sheet 'Lestaurtinib' of Supplementary Table 1),run:Lestaurtinib_02624_R3,Plate:MR020",0.26 µM
same,potency estimated from few doses,"AURKB; compound concentrations:100 nM and 1000 nM (sheet 'Lestaurtinib' of Supplementary Table 1),run:Lestaurtinib_02724_R1,Plate:MR021",0.414 µM
same,potency estimated from few doses,"AURKB; compound concentrations:100 nM and 1000 nM (sheet 'Lestaurtinib' of Supplementary Table 1),run:Lestaurtinib_02724_R2,Plate:MR021",0.253 µM
same,potency estimated from few doses,"AURKB; compound concentrations:100 nM and 1000 nM (sheet 'Lestaurtinib' of Supplementary Table 1),run:Lestaurtinib_02724_R3,Plate:MR021",0.0805 µM
same,potency estimated from few doses,"AURKB; compound concentrations:100 nM and 1000 nM (sheet 'Lestaurtinib' of Supplementary Table 1),run:Lestaurtinib_02741_R1,Plate:MR023",0.289 µM
same,potency estimated from few doses,"AURKB; compound concentrations:100 nM and 1000 nM (sheet 'Lestaurtinib' of Supplementary Table 1),run:Lestaurtinib_02741_R2,Plate:MR023",0.259 µM
same,potency estimated from few doses,"AURKB; compound concentrations:100 nM and 1000 nM (sheet 'Lestaurtinib' of Supplementary Table 1),run:Lestaurtinib_02748_R1,Plate:MR024",0.229 µM
same,potency estimated from few doses,"AURKB; compound concentrations:100 nM and 1000 nM (sheet 'Lestaurtinib' of Supplementary Table 1),run:Lestaurtinib_02748_R2,Plate:MR024",0.286 µM
same,potency estimated from few doses,"AURKB; compound concentrations:100 nM and 1000 nM (sheet 'Lestaurtinib' of Supplementary Table 1),run:Lestaurtinib_02752_R1,Plate:MR025",0.29 µM
same,potency estimated from few doses,"AURKB; compound concentrations:100 nM and 1000 nM (sheet 'Lestaurtinib' of Supplementary Table 1),run:Lestaurtinib_02765_R1,Plate:MR026",0.275 µM
same,potency estimated from few doses,"AURKB; compound concentrations:100 nM and 1000 nM (sheet 'Lestaurtinib' of Supplementary Table 1),run:Lestaurtinib_02765_R3,Plate:MR026",0.35 µM
same,potency estimated from few doses,"AURKB; compound concentrations:100 nM and 1000 nM (sheet 'Lestaurtinib' of Supplementary Table 1),run:Lestaurtinib_02766_R2,Plate:MR027",0.0953 µM
same,potency estimated from few doses,"AURKB; compound concentrations:100 nM and 1000 nM (sheet 'Lestaurtinib' of Supplementary Table 1),run:Lestaurtinib_02768_R1,Plate:MR028",0.151 µM
same,potency estimated from few doses,"AURKB; compound concentrations:100 nM and 1000 nM (sheet 'Lestaurtinib' of Supplementary Table 1),run:Lestaurtinib_02768_R2,Plate:MR028",0.146 µM
same,potency estimated from few doses,"AURKB; compound concentrations:100 nM and 1000 nM (sheet 'Lestaurtinib' of Supplementary Table 1),run:Lestaurtinib_02768_R3,Plate:MR028",0.169 µM
same,potency estimated from few doses,"AURKB; compound concentrations:100 nM and 1000 nM (sheet 'Lestaurtinib' of Supplementary Table 1),run:Lestaurtinib_02795_R2,Plate:MR022",0.132 µM
same,potency estimated from few doses,"AURKB; compound concentrations:100 nM and 1000 nM (sheet 'Lestaurtinib' of Supplementary Table 1),run:Lestaurtinib_02795_R3,Plate:MR022",0.269 µM
same,potency estimated from few doses,"AURKB; compound concentrations:100 nM and 1000 nM (sheet 'Lestaurtinib' of Supplementary Table 1),run:Lestaurtinib_02802_R2,Plate:MR029",0.144 µM
same,potency estimated from few doses,"AURKB; compound concentrations:100 nM and 1000 nM (sheet 'Lestaurtinib' of Supplementary Table 1),run:Lestaurtinib_02802_R3,Plate:MR029",0.0836 µM
same,potency estimated from few doses,"AURKB; compound concentrations:100 nM and 1000 nM (sheet 'Lestaurtinib' of Supplementary Table 1),run:Lestaurtinib_02896_R3,Plate:MR030",0.218 µM
same,potency estimated from few doses,"AURKB; compound concentrations:100 nM and 1000 nM (sheet 'Lestaurtinib' of Supplementary Table 1),run:Lestaurtinib_03172_R1,Plate:MR031",0.146 µM
same,potency estimated from few doses,"AURKB; compound concentrations:100 nM and 1000 nM (sheet 'Lestaurtinib' of Supplementary Table 1),run:Lestaurtinib_03172_R3,Plate:MR031",0.29 µM
same,potency estimated from few doses,"AURKB; compound concentrations:100 nM and 1000 nM (sheet 'Lestaurtinib' of Supplementary Table 1),run:Lestaurtinib_03252_R2,Plate:MR032",0.136 µM
same,potency estimated from few doses,"AURKB; compound concentrations:100 nM and 1000 nM (sheet 'Lestaurtinib' of Supplementary Table 1),run:Lestaurtinib_03260_R2,Plate:MR033",0.243 µM
same,potency estimated from few doses,"CDKL5; compound concentrations:100 nM and 1000 nM (sheet 'Lestaurtinib' of Supplementary Table 1),run:Lestaurtinib_02339_R1,Plate:MR001",0.0725 µM
same,potency estimated from few doses,"CDKL5; compound concentrations:100 nM and 1000 nM (sheet 'Lestaurtinib' of Supplementary Table 1),run:Lestaurtinib_02339_R2,Plate:MR001",0.0377 µM
same,potency estimated from few doses,"CDKL5; compound concentrations:100 nM and 1000 nM (sheet 'Lestaurtinib' of Supplementary Table 1),run:Lestaurtinib_02364_R1,Plate:MR002",0.00584 µM
same,potency estimated from few doses,"CDKL5; compound concentrations:100 nM and 1000 nM (sheet 'Lestaurtinib' of Supplementary Table 1),run:Lestaurtinib_02364_R3,Plate:MR002",0.158 µM
same,potency estimated from few doses,"CDKL5; compound concentrations:100 nM and 1000 nM (sheet 'Lestaurtinib' of Supplementary Table 1),run:Lestaurtinib_02367_R2,Plate:MR003",0.373 µM
same,potency estimated from few doses,"CDKL5; compound concentrations:100 nM and 1000 nM (sheet 'Lestaurtinib' of Supplementary Table 1),run:Lestaurtinib_02367_R3,Plate:MR003",0.0379 µM
same,potency estimated from few doses,"CDKL5; compound concentrations:100 nM and 1000 nM (sheet 'Lestaurtinib' of Supplementary Table 1),run:Lestaurtinib_02381_R1,Plate:MR004",0.135 µM
same,potency estimated from few doses,"CDKL5; compound concentrations:100 nM and 1000 nM (sheet 'Lestaurtinib' of Supplementary Table 1),run:Lestaurtinib_02381_R2,Plate:MR004",0.149 µM
same,potency estimated from few doses,"CDKL5; compound concentrations:100 nM and 1000 nM (sheet 'Lestaurtinib' of Supplementary Table 1),run:Lestaurtinib_02381_R3,Plate:MR004",0.269 µM
same,potency estimated from few doses,"CDKL5; compound concentrations:100 nM and 1000 nM (sheet 'Lestaurtinib' of Supplementary Table 1),run:Lestaurtinib_02407_R1,Plate:MR005",0.0436 µM
same,potency estimated from few doses,"CDKL5; compound concentrations:100 nM and 1000 nM (sheet 'Lestaurtinib' of Supplementary Table 1),run:Lestaurtinib_02407_R2,Plate:MR005",0.167 µM
same,potency estimated from few doses,"CDKL5; compound concentrations:100 nM and 1000 nM (sheet 'Lestaurtinib' of Supplementary Table 1),run:Lestaurtinib_02437_R1,Plate:MR007",0.032 µM
same,potency estimated from few doses,"CDKL5; compound concentrations:100 nM and 1000 nM (sheet 'Lestaurtinib' of Supplementary Table 1),run:Lestaurtinib_02437_R2,Plate:MR007",0.113 µM
same,potency estimated from few doses,"CDKL5; compound concentrations:100 nM and 1000 nM (sheet 'Lestaurtinib' of Supplementary Table 1),run:Lestaurtinib_02437_R3,Plate:MR007",0.00219 µM
same,potency estimated from few doses,"CDKL5; compound concentrations:100 nM and 1000 nM (sheet 'Lestaurtinib' of Supplementary Table 1),run:Lestaurtinib_02438_R1,Plate:MR008",0.0087 µM
same,potency estimated from few doses,"CDKL5; compound concentrations:100 nM and 1000 nM (sheet 'Lestaurtinib' of Supplementary Table 1),run:Lestaurtinib_02438_R2,Plate:MR008",0.181 µM
same,potency estimated from few doses,CDKL5; [1],0.176 µM
same,potency estimated from few doses,CDKL5; [2],0.0271 µM
same,potency estimated from few doses,"CDKL5; compound concentrations:100 nM and 1000 nM (sheet 'Lestaurtinib' of Supplementary Table 1),run:Lestaurtinib_02443_R3,Plate:MR009",0.0417 µM
same,potency estimated from few doses,CDKL5; [3],0.0704 µM
same,potency estimated from few doses,"CDKL5; compound concentrations:100 nM and 1000 nM (sheet 'Lestaurtinib' of Supplementary Table 1),run:Lestaurtinib_02473_R3,Plate:MR010",0.212 µM
same,potency estimated from few doses,"CDKL5; compound concentrations:100 nM and 1000 nM (sheet 'Lestaurtinib' of Supplementary Table 1),run:Lestaurtinib_02482_R1,Plate:MR011",0.0336 µM
same,potency estimated from few doses,"CDKL5; compound concentrations:100 nM and 1000 nM (sheet 'Lestaurtinib' of Supplementary Table 1),run:Lestaurtinib_02482_R2,Plate:MR011",0.0274 µM
same,potency estimated from few doses,CDKL5; [4],0.19 µM
same,potency estimated from few doses,CDKL5; [5],0.449 µM
same,potency estimated from few doses,"CDKL5; compound concentrations:100 nM and 1000 nM (sheet 'Lestaurtinib' of Supplementary Table 1),run:Lestaurtinib_02496_R1,Plate:MR013",0.0149 µM
same,potency estimated from few doses,CDKL5; [6],0.298 µM
same,potency estimated from few doses,"CDKL5; compound concentrations:100 nM and 1000 nM (sheet 'Lestaurtinib' of Supplementary Table 1),run:Lestaurtinib_02566_R3,Plate:MR014",0.0212 µM
same,potency estimated from few doses,CDKL5; [7],0.389 µM
